Inconclusive results are not listed. The source made the active and inactive calls. The calls were made as follows: active = hit-call score of the fitted dose curve at least 0.9, where 1 is the maximum; inconclusive = response in the unintended direction; inactive = score below 0.9.
Target: Bile acid receptor (Homo sapiens) (UniProt Q96RI1)
Assay: NVS_NR_hFXR_Agonist: NovaScreen (NVS) Nuclear Receptor Binding Assay for human Farnesoid X Receptor Agonism (FXR) (AID 2283347)
Protocol: NVS_NR_hFXR_Agonist is a biochemical, single-readout assay that uses extracted gene-proteins in a cell-free assay. Measurements were taken 1 hour after chemical dosing in a 384-well plate.NVS_NR_hFXR_Agonist is one of one assay component(s) measured or calculated from the NVS_NR_hFXR_Agonist assay. It is designed to make measurements of fluorescent resonance energy transfer, a form of binding reporter, as detected with fluorescent resonance energy transfer signals by Time-Resolved Fluorescence Resonance Energy Transfer (TR-FRET) technology.Data from the assay component NVS_NR_hFXR_Agonist was analyzed into 1 assay endpoint. This assay endpoint, NVS_NR_hFXR_Agonist, was analyzed in the positive analysis fitting direction relative to DMSO as the negative control and baseline of activity. Using a type of binding reporter, gain-of-signal activity can be used to understand changes in the binding as they relate to the gene NR1H4. Furthermore, this assay endpoint can be referred to as a primary readout, because the performed assay has only produced 1 assay endpoint. To generalize the intended target to other relatable targets, this assay endpoint is annotated to the nuclear receptor intended target family, where the subfamily is non-steroidal.
Binding assays used specific radioligands (tritiated, iodinated) with non-radioactive competitive displacement ligands in agonist or antagonist protocols (as indicated) and various reference compounds and inhibitors to titrate specific binding to receptors and transporters. Most enzyme assays (CYPs, kinases, phosphatases, proteases, HDACs) used recombinant protein and specific substrates (fluorescence mostly, some colorimetric and radioactive) and inhibitors, followed by a biochemical separation of substrate and product. All assays for the biochemical HTS were initially run in duplicate at a single concentration (10 uM for CYP450 assays and 25 uM for all others). […] Each assay was run with positive and negative controls, and concurrent controls on every plate. The follow-up (secondary) screen tested active chemical-pairs in concentration series, as well as a few additional assays not tested in the primary screen, some selected negative inactives, and several cases re-run in the concentration series for confirmatory purposes.

Chain of Bile acid receptor (Homo sapiens) (Q96RI1 whole entry, looked up): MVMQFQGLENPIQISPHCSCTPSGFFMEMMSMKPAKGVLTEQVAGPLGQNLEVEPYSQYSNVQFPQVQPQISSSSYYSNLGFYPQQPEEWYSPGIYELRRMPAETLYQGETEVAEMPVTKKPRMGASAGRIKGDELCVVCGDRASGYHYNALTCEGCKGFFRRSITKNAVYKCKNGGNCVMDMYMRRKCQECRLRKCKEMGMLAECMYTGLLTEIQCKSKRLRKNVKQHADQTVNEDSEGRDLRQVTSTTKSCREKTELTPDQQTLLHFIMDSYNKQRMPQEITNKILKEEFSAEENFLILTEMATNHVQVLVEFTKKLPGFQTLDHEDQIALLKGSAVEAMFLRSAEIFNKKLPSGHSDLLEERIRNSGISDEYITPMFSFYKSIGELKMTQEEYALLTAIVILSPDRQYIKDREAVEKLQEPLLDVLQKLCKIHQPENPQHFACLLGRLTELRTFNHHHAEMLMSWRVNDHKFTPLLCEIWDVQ

Compound	outcome	AC50
COc1cc(C(C)C)c2c(c1)S(=O)(=O)N(COc1cc(=O)n3cccc(OCCN4CCCCC4)c3n1)C2=O	inactive	–
Cc1c(C)c2c(c(C)c1O)CCC(C)(COc1ccc(CC3SC(=O)NC3=O)cc1)O2 (stereo unspecified)	inactive	–
CCN(Cc1cccnc1)C(=O)c1cccc(Cl)c1[C@]1(C)C(=O)N(Cc2ccc(OC)cc2OC)c2ccc(Cl)cc21	–	15.1 µM (active)
CCN(CCC#N)c1ccc(N=Nc2c(Cl)cc([N+](=O)[O-])cc2Cl)cc1	inactive	–
CC(C)OC(=O)C(C)(C)Oc1ccc(C(=O)c2ccc(Cl)cc2)cc1	–	25 µM (active)
Cc1nn(C)c(Oc2ccccc2)c1C=NOCc1ccc(C(=O)OC(C)(C)C)cc1	inactive	–
c1ccc(C[n+]2cccc3ccccc32)cc1	inactive	–
CC1(C)C(=O)N(Br)C(=O)N1Br	inactive	–
CCCCOC(=O)C(C)Oc1ccc(Oc2ccc(C(F)(F)F)cn2)cc1 (stereo unspecified)	inactive	–
CCc1c(C(=O)NN2CCCCC2)nn(-c2ccc(Cl)cc2Cl)c1-c1ccc(Br)cc1	inactive	–
CCCCOC(=O)[C@@H](C)Oc1ccc(Oc2ccc(C(F)(F)F)cn2)cc1	inactive	–
CCN(CC)CCOc1ccc(C(=C(Cl)c2ccccc2)c2ccccc2)cc1	inactive	–
CCCCCCCCOC(=O)c1cc(O)c(O)c(O)c1	inactive	–
CCCCOC(=O)c1ccc(O)cc1	inactive	–
COCC(C)OCC(C)O (stereo unspecified)	inactive	–
O=C(O)C1(C(=O)Nc2ccc(Cl)cc2Cl)CC1	inactive	–

Reference: PubChem BioAssay (EPA / NIEHS)
